# Assay results: article PMC4336329 (PLoS ONE, 2015)
# Screen size: about 310,000 compounds; about 14,000 (4.5%) showed an effect of 50% or more. Effects have a minus sign here. Many of the other results were omitted from the sample, so strong results are more common in it than they were.
# Biological target: human ether-à-go-go-related gene (hERG) potassium channel (human, UniProt Q12809)
# Experiment: primary screen, population patch clamp on CHO cells stably expressing hERG; higher = less effect of the substance
# 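Further: peak tail current of the secondary pulse compared with the same well before compound.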
# Sequence of human ether-à-go-go-related gene (hERG) potassium channel (Q12809 whole entry, looked up): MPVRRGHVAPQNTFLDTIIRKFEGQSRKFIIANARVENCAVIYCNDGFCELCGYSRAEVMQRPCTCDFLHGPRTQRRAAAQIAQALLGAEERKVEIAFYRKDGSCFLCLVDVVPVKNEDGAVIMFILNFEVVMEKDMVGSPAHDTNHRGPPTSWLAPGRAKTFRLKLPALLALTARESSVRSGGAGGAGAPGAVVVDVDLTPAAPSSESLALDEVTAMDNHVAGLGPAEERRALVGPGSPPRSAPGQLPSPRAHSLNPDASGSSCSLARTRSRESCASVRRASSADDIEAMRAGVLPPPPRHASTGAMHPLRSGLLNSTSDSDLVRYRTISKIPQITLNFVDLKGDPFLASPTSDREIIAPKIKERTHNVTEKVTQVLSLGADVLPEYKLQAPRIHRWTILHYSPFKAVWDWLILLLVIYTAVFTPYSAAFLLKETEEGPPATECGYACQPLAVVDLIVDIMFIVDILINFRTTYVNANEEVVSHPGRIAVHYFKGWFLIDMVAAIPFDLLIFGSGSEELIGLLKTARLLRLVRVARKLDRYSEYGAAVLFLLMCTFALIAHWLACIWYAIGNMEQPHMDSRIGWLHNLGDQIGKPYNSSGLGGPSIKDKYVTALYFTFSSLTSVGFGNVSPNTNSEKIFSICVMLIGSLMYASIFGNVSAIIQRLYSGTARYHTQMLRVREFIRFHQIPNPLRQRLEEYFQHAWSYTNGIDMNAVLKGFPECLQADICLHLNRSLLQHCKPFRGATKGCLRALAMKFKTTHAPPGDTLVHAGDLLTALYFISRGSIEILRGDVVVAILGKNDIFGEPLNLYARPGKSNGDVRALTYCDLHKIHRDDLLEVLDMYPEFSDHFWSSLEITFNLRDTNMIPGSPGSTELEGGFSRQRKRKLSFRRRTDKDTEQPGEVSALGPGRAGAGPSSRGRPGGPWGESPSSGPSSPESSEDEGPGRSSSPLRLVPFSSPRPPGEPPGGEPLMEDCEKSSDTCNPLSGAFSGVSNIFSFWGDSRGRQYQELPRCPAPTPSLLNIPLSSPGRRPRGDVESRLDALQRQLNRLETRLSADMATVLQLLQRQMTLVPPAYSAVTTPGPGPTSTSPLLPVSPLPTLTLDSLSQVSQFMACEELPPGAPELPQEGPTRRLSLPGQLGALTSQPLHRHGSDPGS
row,Compound,"hERG current change (%, negative = inhibition) at 10uM"
1,CCCCOc1ccc(/C=N/NC(=S)Nc2cccc(C)c2C)cc1,-15.8%
2,CC(NC(=O)CCc1nc2cc(S(=O)(=O)N3CCOCC3)ccc2n1C)c1ccc(S(N)(=O)=O)cc1 (stereo not drawn),-57.9%
3,O=C(CSc1nnc(C2CC2)n1CC1CCCO1)Nc1ccc(Cl)cc1 (stereo not drawn),-56.8%
4,O=C(CCC(=O)c1cccs1)NCc1cccc(C(F)(F)F)c1,-7.88%
5,CCOC(=O)CC1C(=O)NCCN1C(=O)c1c(F)cccc1F (stereo not drawn),16.1%
6,CCOC(=O)N1CCC(c2cc(=O)n3[nH]cc(C(=O)OC)c3n2)CC1,9.34%
7,CSc1ccc2c(c1)C(N1CCN(C)CC1)Cc1ccc(F)cc1S2.O=C(O)/C=C\C(=O)O (stereo not drawn),-58.8%
8,CC(C)c1cc(-c2n[nH]c(=S)n2Cc2ccccc2)cs1,17.8%
9,CCOC(=O)C1CCCN(Cc2nc(N)nc(Nc3ccc(OC)cc3)n2)C1 (stereo not drawn),-75.6%
10,CCc1cccc(C)c1NC(=S)N(CCCN1CCN(C)CC1)Cc1cccs1,-30.9%
11,CCOC(=O)c1ccc(-n2c(CN3CCOCC3)nc3ccc([N+](=O)[O-])cc3c2=O)cc1,1.65%
12,Cc1ccc(CN2CCN(CC(=O)NCCCN3CCN(c4ccc(F)cc4)CC3)C2=O)cc1,-66%
13,O=[N+]([O-])c1ccccc1/C=N\N1CCN(Cc2ccccc2Cl)CC1,9.77%
14,Cc1cccc(CN2CCN(CC(=O)NCc3ccc(F)cc3)C2=O)c1,-13.6%
15,O=c1c2cc(NC(=S)NCc3cccnc3)ccc2nc2n1CCCCC2,-10.1%
16,O=C(O)c1ccccc1C(=O)c1ccc(Oc2ccccc2)cc1,8.12%
17,O=C(Nc1cccc2ncccc12)c1ccc(-c2ccc(Cl)cc2Cl)o1,-7.06%
18,O=C(CN1C(=O)c2ccccc2C1=O)NN1C(=O)c2ccccc2C1=O,1.18%
19,O=C(NC1CCCN(c2ccc(C(F)(F)F)cn2)C1)c1cc(Cl)ccc1F (stereo not drawn),5.34%
20,CC(C)C(NC(=O)C1CCCCC1)C(=O)N1CCN(c2ccc(F)cc2)CC1 (stereo not drawn),-55.7%
21,Cc1ccc(NC(=O)/C=N/OCC(=O)NCc2ccccc2Cl)cc1,2.92%
22,COc1ccc(S(=O)(=O)N2CCC(C(=O)N3CCc4ccccc4C3)CC2)cc1C,-19.7%
23,Cc1sc2ncnc(N3CCC(C(=O)NNC(=O)COc4cccc(C(F)(F)F)c4)CC3)c2c1C,-40%
24,CCc1ccc(C(=O)c2cncc(Br)c2)cc1,-18.3%

row,Compound,"hERG current change (%, negative = inhibition) at 10uM"
1,CCOC(=O)C1CCN(C2CCN(C(=O)c3oc4c(C)c(C)ccc4c3C)CC2)CC1,-69.3%
2,CCC(=O)NC(=S)Nc1ccc(-c2nc3ccccc3s2)cc1,-2.92%
3,CC(C)CCNC(=O)c1cc([N+](=O)[O-])ccc1N1CCOCC1,-17.1%
4,Cc1ccc(CNC(=O)CN2C(=O)NC3(CC(C)CC(C)(C)C3)C2=O)cc1 (stereo not drawn),-3.14%
5,COc1ccc(OC)c(Nc2nc(-c3ccccc3O)nc3ccccc23)c1,18.7%
6,O=C(c1cccc(Cl)c1)N1CCN(Cc2ccccc2)CC1,-8.35%
7,COc1ccc(-c2ccc(NS(=O)(=O)c3cc([N+](=O)[O-])c(C)c([N+](=O)[O-])c3)cc2)nn1,-11.3%
8,O=C(COC(=O)Cc1ccc(Br)cc1)Nc1c(F)c(F)c(F)c(F)c1F,13.4%
9,COc1ccc(C(=O)C2CCCN(C(=O)c3cccnc3OC)C2)cc1F (stereo not drawn),-4.56%
10,CCC(CC)NC(=O)c1cc(S(=O)(=O)N2CCCCC2)ccc1N1CCOCC1,-20.3%
11,O=C(CCCOc1ccccc1)Nc1cccc(C(=O)O)c1,12.6%
12,O=C1CN(C(=O)COC(=O)Cc2ccsc2)c2ccccc2N1,-4.05%
13,Cc1ccc(C(CC(=O)NCCCN(C)C)c2ccc(OC(C)C)cc2)cc1 (stereo not drawn),-42.9%
14,CCc1ccc(CN2CCCC(CNS(=O)(=O)c3ccc(OC)cc3)C2)cc1 (stereo not drawn),-69.8%
15,CC1CCCN(C(=O)C2CCCN(S(=O)(=O)c3cccc4nsnc34)C2)C1 (stereo not drawn),2.02%
16,COc1cccc(Cn2nnc(C(=O)Nc3cc(C)ccc3OC)c2N)c1,8.11%
17,Cc1cc(NC(=O)C2CCN(S(=O)(=O)Cc3ccccc3)CC2)ccc1-n1cnnn1,-9.11%
18,CCOc1ccccc1NC(=O)c1nnn(CC(=O)Nc2cc(C)cc(C)c2)c1N,15.7%
19,O=C1c2cccc3cccc(c23)C(=O)N1CCN1CCN(CC(O)COc2ccc3ccccc3c2)CC1 (stereo not drawn),-11.7%
20,O=C(NCCN1CCOCC1)c1ccccc1-c1ccccc1,0.439%
21,CCOC(=O)c1cnn(-c2nc(CC)nc3sc4c(c23)CCC4)c1N,8.44%
22,OCCC1CN(Cc2ccsc2)CCN1C1CCCC1 (stereo not drawn),-9.06%
23,COc1ccc(CCN(Cc2ccc(C(C)C)cc2)S(=O)(=O)c2ccc(S(=O)(=O)N(C)C)cc2)cc1OC,-11.1%
24,S=C(Nc1cccc(Cl)c1)NC1CCCCC1,7.58%

row,Compound,"hERG current change (%, negative = inhibition) at 10uM"
1,CN(C)c1ccc(N/C=C/C(=O)C(C)(C)C)cc1,15.9%
2,CCOC(=O)N1CCN(CC(=O)Nc2ccc(F)cc2)CC1,-82%
3,COc1ccc(NC(=S)N(CCN(C)C)C(C)c2ccncc2)cc1Cl (stereo not drawn),-59.9%
4,CCS(=O)(=O)n1nc(-c2ccccc2)cc1N,7.55%
5,CCOC(=O)C1(CCc2ccccc2)CCN(Cc2cccc3c2OCO3)CC1,-75%
6,COc1ccc(OC)c(NC(=O)CN2CCC(NC(=O)c3ccccc3C)CC2)c1,-12.3%
7,CCCOC(=O)C(C)n1cnc2scc(-c3ccc(C)cc3)c2c1=O (stereo not drawn),6.79%
8,COc1ccc(NC(=S)N2CCN(C(=O)C3CCCO3)CC2)cc1 (stereo not drawn),11.8%
9,C/C(=N\NC(=O)CCCNc1cccc(C)c1)c1ccncc1,0.987%
10,Cc1cc(NC(=O)c2cnn3c(C(F)(F)F)cc(-c4ccc(Br)cc4)nc23)no1,24.4%
11,CC1(C)Cc2nc3scc(NC(=O)c4ccccc4)c3cc2CO1,-0.679%
12,O=C(NNC(=O)c1ccccc1F)c1ccc(-n2cncn2)c([N+](=O)[O-])c1,7.74%
13,CC(C)NC(=O)COc1coc(CN2CCN(Cc3ccccc3)CC2)cc1=O,11.9%
14,Cc1nc2c(Br)c3nc(C(F)(F)F)[nH]c3c(Br)c2[nH]1,-4.86%
15,COc1ccc(NC(=O)CN(C)CC(=O)Nc2cccc(C(C)=O)c2)cc1,18.5%
16,CCc1nn(CC(=O)NCCCN(CC)c2cccc(C)c2)c(=O)c2cc3occc3n12,-16.3%
17,O=c1[nH]c(=S)n(Cc2ccc(F)cc2)c(O)c1C=NCC1CCCO1 (stereo not drawn),-61.9%
18,COC(=O)c1cc(NC(=O)CN(c2ccc3c(c2)OCO3)S(C)(=O)=O)ccc1Cl,-8.58%
19,CCN(C(=O)COC(=O)c1cc(-c2ccccc2)nn1-c1ccccc1)C1CCS(=O)(=O)C1 (stereo not drawn),-12.8%
20,Cc1nn(C(C)C(=O)N2CCc3ccccc32)c(C)c1[N+](=O)[O-] (stereo not drawn),10%
21,O=C(CC1C(=O)NCCN1CC(c1ccccc1)c1ccccc1)NCC1CCOCC1 (stereo not drawn),6.24%
22,CC(C)(O)CCc1c(-c2ccc(O)cc2O)oc2c3c(cc(O)c2c1=O)OC(C)(C)C=C3,13.7%
23,Cc1cc(C)n(CC(O)COc2c(C)cccc2C)n1 (stereo not drawn),-1.28%
24,O=[N+]([O-])c1ccc(N2CCN(C(=S)NC3CCCCC3)CC2)cc1,-53%

row,Compound,"hERG current change (%, negative = inhibition) at 10uM"
1,CCN(CC)CCN(C(=O)c1ccc(S(=O)(=O)N2CCOCC2)cc1)c1nc2cc3c(cc2s1)OCCO3.Cl,-69.2%
2,O=C(Cc1ccccc1)Nc1scc(-c2ccccc2)c1C(=O)N1CCOCC1,-57.4%
3,CC(=O)Nc1ccc(OCC(O)CN2C(C)CCCC2C)cc1.Cl (stereo not drawn),19.1%
4,CN(C)CCCNC(=O)c1cc(C(=O)c2cccc(Cl)c2Cl)c[nH]1,-51%
5,Cc1ccc2c(c1)cc(CN(Cc1ccc3c(c1)OCO3)C(=O)c1ccccc1)c1nnnn12,-11.5%
6,COc1ccc(/C=N/n2cnc3c([nH]c4ccc(Br)cc43)c2=O)cc1CN1CCOCC1,-8.88%
7,CC(=O)C(Cc1ccccc1)NC(=O)CN1CCN(Cc2ccccc2)CC1 (stereo not drawn),-5.57%
8,COC(=O)C(C)Sc1ccc2nnc(-c3ccc(F)cc3)n2n1 (stereo not drawn),-27%
9,Cc1c(NC(=O)CSc2ncnc3ccccc23)c(=O)n(-c2ccccc2)n1C,-38.8%
10,N#CC[N+]1(CCCNP2(=O)C=C(c3ccccc3)OC(c3ccccc3)=C2)CCOCC1.[Cl-],-63.5%
11,N#Cc1cnn2c(C(F)(F)F)c3c(nc12)CCCC3,-5.18%
12,CCN(CC)C(=S)SCC(=O)Nc1cccc(C(F)(F)F)c1,-10%
13,Cn1c(CCN2CCCCC2)nc2cc(NC(=O)COc3ccc(Cl)cc3)ccc21,-84.8%
14,CCOc1ccc2[nH]c(=O)c(CN(CCN3CCCC3)C(=S)Nc3ccccc3OC)cc2c1,-49.7%
15,O=CNc1ccccc1,14.6%
16,CCN=C(Nc1ccc(Cl)cc1)c1cccnc1,-2.16%
17,CC(C)NC(=O)COC(=O)c1ccc(Cl)c(S(N)(=O)=O)c1,18.6%
18,O=c1oc2c3c4c(cc2c2c1CCC2)OCCN4CCC3,-0.13%
19,Cl.O=C(COc1ccc(Cl)cc1)NC1CN2CCC1CC2 (stereo not drawn),-35.1%
20,COc1ccc(OCCN(C)Cc2c(O)ccc3ccccc23)cc1,19%
21,Cc1csc(NC(=O)c2ccc3c(c2)OCO3)n1,-0.0676%
